Screening data: PubChem BioAssay, The Scripps Research Institute Molecular Screening Center
A selection: hits, their analogues and other compounds. The true share with any hit is near 0.84%.
PPARg SRC-2 ag – agonists of SRC-2 recruitment by human PPARgamma. P37231. PPARgamma LBD-SRC-2 recruitment, biochemical. activation, % at 8 µM. 200,000 tested, 0.34% active; in the data active = activation above about 22%;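 also: 0% = vehicle and 100% = reference agonist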
Target sequence (P37231 whole entry, looked up, the tested form may be a part): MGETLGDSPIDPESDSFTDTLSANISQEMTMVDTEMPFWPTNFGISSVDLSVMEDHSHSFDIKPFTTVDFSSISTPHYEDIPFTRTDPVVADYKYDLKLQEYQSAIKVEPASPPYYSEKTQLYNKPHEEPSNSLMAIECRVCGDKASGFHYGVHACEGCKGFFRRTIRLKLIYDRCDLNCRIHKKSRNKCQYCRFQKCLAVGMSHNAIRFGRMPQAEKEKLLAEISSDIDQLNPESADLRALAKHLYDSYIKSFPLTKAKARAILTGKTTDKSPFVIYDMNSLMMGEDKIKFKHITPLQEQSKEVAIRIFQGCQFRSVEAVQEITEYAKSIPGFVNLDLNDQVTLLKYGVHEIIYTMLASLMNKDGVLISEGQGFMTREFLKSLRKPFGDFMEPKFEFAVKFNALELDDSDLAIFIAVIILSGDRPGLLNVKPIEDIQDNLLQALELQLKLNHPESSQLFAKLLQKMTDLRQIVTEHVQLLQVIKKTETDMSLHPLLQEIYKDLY
SRC3 TRFRET art – flags TR-FRET format artefacts in PPARgamma SRC-3 recruitment agonist screen. 99,000 tested, 0.39% active. AID 1048. TR-FRET ratio at 8 µM. TR-FRET artefact counter-screen, PPARgamma/SRC-3 format; stronger effect = higher value
PPARg SRC1 recr – PPARgamma-driven SRC-1 recruitment agonism; P37231; PPARgamma-SRC-1 coactivator recruitment biochemical assay; activation, % at 8 µM; 200,000 tested, 0.41% active; in the data active = activation above about 19%;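 also: 0% = DMSO and 100% = reference agonist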
SRC1 TRFRET art – TR-FRET artefact, counter-screen to PPARgamma/SRC-1 agonist assay | TR-FRET detection artefact counter-screen, emission ratio; stronger effect = higher value | TR-FRET ratio at 8 µM | 99,000 tested, 0.34% active; in the data active = TR-FRET ratio above about 2300
TR-FRET SRC-2 ct – TR-FRET artefact, counter-screen to PPARgamma/SRC-2 agonist assay | stronger effect = higher value | TR-FRET ratio at 8 µM | 200,000 tested, 0.4% active
PPARg SRC-3 ag – agonists of human PPARgamma SRC-3 coactivator recruitment | P37231 | biochemical PPARgamma/SRC-3 coactivator recruitment assay | activation, % at 8 µM | 200,000 tested, 0.26% active | AID 731; in the data active = activation above about 23%;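 also: 0% = DMSO and 100% = reference agonist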
* hit, by the source's call; nt = no result given. Rule as the data show it, unless noted: active = TR-FRET ratio above about 2000; inactive = the rest.

SMILES | PPARg SRC-2 ag | SRC3 TRFRET art | PPARg SRC1 recr | SRC1 TRFRET art | TR-FRET SRC-2 ct | PPARg SRC-3 ag
CC(C)c1ccccc1-n1c(SCC(=O)N2CCc3ccccc3C2)nc2ccccc2c1=O | 10.1 | 1635 | 3.0 | 1834 | 1633 | 2.1
O=C(COc1ccccc1)Nc1nc(-c2ccc(S(=O)(=O)N3CCOCC3)cc2)cs1 | 11.6 | nt | 16.4 | nt | 2563* | 19.0
CC(=O)c1c(C)[nH]c(C(=O)N(C)C(c2ccccc2)c2ccccc2)c1C | -3.6 | 1461 | 1.0 | 1673 | 1612 | 7.0
COc1ccc(/C=C2\N=C(SC)NC2=O)cc1 | 22.3* | nt | 3.6 | nt | 1784 | 16.0
N/C(=N\OC(=O)COc1ccc2ccccc2c1Br)c1ccccn1 | 20.2 | 2027 | 8.1 | 2360* | 1993* | 11.1
CSc1nc(SCC(=O)NCc2ccco2)c2c3c(sc2n1)COC(C)(C)C3 | 4.4 | 1689 | 5.5 | 2101 | 1380 | -2.4
CCOC(=O)C1=C(C)NC(SCC(=O)O)=NC1c1ccccc1 (stereo unspecified) | 40.4* | 1400 | 12.6 | 1965 | 2481* | -1.1
COc1ccc(-c2noc(-c3ccc(Br)o3)n2)cc1OC | -1.2 | nt | 5.9 | nt | 1607 | 36.0*
O=C(COC(=O)c1ccccc1C(=O)c1ccccc1)NCCc1ccccc1 | 5.0 | 1639 | 20.9* | 1888 | 1651 | 5.9
O=c1c2oc3ccccc3c2ncn1Cc1cccc(Cl)c1 | -2.5 | 1540 | 3.4 | 1630 | 1416 | -0.3
O=C(CCN1CCOCC1)NNC(=S)NC(=O)c1ccccc1 | 4.6 | 1601 | -0.5 | 1921 | 1742 | 2.8
c1ccc(Sc2ncnc3c2oc2ccccc23)nc1 | 15.3 | nt | 2.2 | nt | 1640 | 6.6
Cc1ccc(-n2c(SCC(=O)Nc3cccc(S(=O)(=O)NC4=NCCCCC4)c3)nc3ccccc3c2=O)cc1 | -0.9 | 2355* | -0.9 | 2001 | 2048* | 2.9
CC1=CC(C)C2COC(c3ccc[n+](C)c3)C1C2C (stereo unspecified) | -10.6 | 1655 | 2.8 | 1527 | 1411 | 1.5
O=C(Nc1ccc2c(c1)OCCO2)c1cc2sccc2n1Cc1ccccc1 | 7.4 | nt | 3.7 | nt | 1989* | 1.5
CCOC(=O)/C(C#N)=C/c1cc2ccccc2nc1N1CCCCC1 | 11.5 | 2129* | 16.9 | 2172 | 2031* | 15.9
COc1ccc(-c2csc(NNC3=NCCCCC3)n2)cc1 | 6.6 | 1498 | 2.6 | 1628 | 1429 | 5.5
CN1/C(=C\C(=S)NC(=O)c2ccccc2Cl)C(C)(C)c2ccccc21 | -1.6 | 1615 | -3.6 | 1647 | 1473 | 0.0
CCOC(=O)c1cnc2c(C)c(Cl)ccc2c1N1CCOCC1 | -0.4 | nt | 7.2 | nt | 1588 | 40.1*
OC(C#CCN1CCCC1)(c1ccccc1)c1cccc(F)c1 (stereo unspecified) | 25.5* | 1768 | 0.6 | 1858 | 1613 | 6.8
CC(=O)Nc1ccc(S(=O)(=O)Nc2nc3ccccc3nc2Sc2nncn2C)cc1 | 7.3 | nt | 0.1 | nt | 2233* | -0.5
COc1ccc(/C=N/NC(N)=S)cc1OC(=O)c1cccc2ccccc12 | 5.7 | nt | 9.3 | nt | 1635 | 8.8
CCOc1ccc(C2C(C(=O)c3ccco3)=C(O)C(=O)N2CCCn2ccnc2)cc1 (stereo unspecified) | 18.9 | nt | 7.6 | nt | 1743 | 15.6
Cc1cc(=O)[nH]c2c1c(C)nn2C1CCOC(C)(C)C1 (stereo unspecified) | 4.3 | nt | -3.3 | nt | 1573 | -4.5
O=C(CSc1nc2ccccc2o1)Nc1nc2ccccc2s1 | 7.0 | nt | 1.5 | nt | 1507 | 8.2
SMILES | PPARg SRC-2 ag | SRC3 TRFRET art | PPARg SRC1 recr | SRC1 TRFRET art | TR-FRET SRC-2 ct | PPARg SRC-3 ag
O=S1(=O)CC2N=C(N(Cc3ccc(F)cc3Cl)c3ccccc3F)SC2C1 (stereo unspecified) | 25.4* | 1453 | 3.1 | 1784 | 1811 | -6.4
CCOc1ccc(N/C=C/C(=O)c2ccc3ccccc3c2)c([N+](=O)[O-])c1 | -2.6 | nt | -6.4 | nt | 1478 | -1.2
C=CCN1C=CC(=C/C=C(/C#N)C(=O)OCC)C=C1 | 2.6 | nt | 26.3* | nt | 1483 | 2.4
Cc1ccc(-n2c(-c3nn(C)cc3Cl)n[nH]c2=S)cc1 | 6.5 | 1528 | 4.1 | 1918 | 1643 | 8.1
O=c1[nH][nH]c2cc(=O)n(-c3ccc(Cl)cc3)nc12 | 6.6 | 1723 | 6.8 | 2076 | 1560 | 4.8
CC(=O)NC1C(=O)N=C(SCC(=O)Nc2ccc(C(F)(F)F)cc2Cl)NC1=O (stereo unspecified) | 8.7 | 1755 | -0.5 | 1823 | 1711 | -2.6
COc1ccc(-c2ccc(C#N)c(SCC(=O)OCc3ccccc3)n2)cc1OC | -0.8 | nt | -4.3 | nt | 2143* | 5.2
CCCn1c(NC(=O)c2ccc(Br)cc2)nc2ccccc21 | 2.4 | nt | 34.2* | nt | 1587 | -0.8
CCOC(=O)c1c(NC(=S)Nc2ccc(OC)cc2)sc2c1CCC2 | 7.5 | 1631 | -0.3 | 1583 | 1599 | 1.0
O=C(c1cc2sccc2n1Cc1ccccc1)N1CCc2ccccc21 | 2.7 | nt | 6.1 | nt | 2447* | 6.4
COc1ccc2c(Cl)c(C(=O)NN)sc2c1 | 0.0 | nt | -0.8 | nt | 1487 | 3.4
CSCCNC(=O)c1cccc(Cl)c1 | -3.1 | 1317 | -5.9 | 1660 | 1579 | -3.8
COC(=O)c1cc(OC)c(OC)cc1NC(=O)c1ccccc1C | 5.3 | 1531 | 1.5 | 1759 | 1629 | 0.0
C=CCn1c(NCc2cc(C)ccc2O)nc2ccccc21 | 18.7 | nt | 7.8 | nt | 1758 | 3.1
Cn1nc(-c2ccccc2)c(C(=O)Nc2ccc(Cl)cc2)c1Cl | -1.9 | nt | 5.3 | nt | 1469 | 6.8
CCc1nc(SCC(=O)Nc2ccc3c(c2)OCCO3)c2oc3ccccc3c2n1 | 1.3 | nt | 66.7* | nt | 1553 | -5.5
N#Cc1cc2c(nc1SCc1ccccc1)CCC2 | 12.8 | nt | 85.1* | nt | 1654 | 7.8
CCCNC(=O)C(CC)NS(=O)(=O)c1ccc(OC)cc1 (stereo unspecified) | 12.9 | nt | 6.9 | nt | 1497 | 44.5*
CCC(=O)N(Cc1ccco1)c1nc(C(=O)Nc2ccc(Cl)cc2)c(C)s1 | 18.7 | 1762 | 13.8 | 2016 | 1971* | 3.2
Cc1cc(C)n(-c2nc(SCC(=O)Nc3nccs3)c3c4c(sc3n2)COC(C)(C)C4)n1 | 5.2 | nt | 19.2* | nt | 1687 | 5.1
